Measurements taken from PubChem BioAssay AID2162 (National Center for Advancing Translational Sciences (NCATS), 2009).
Results filed as inconclusive are left out. Values without a mark were called inactive. Calls of active or inactive are those of the source. Calls come from the whole dose curve; as a rule, active = well fitted inhibition curve with a large enough effect; inconclusive = small, poorly fitted or top-dose-only effect; inactive = flat fitted curve, though single readings scatter.

target: Polyunsaturated fatty acid lipoxygenase ALOX12 (Homo sapiens) (UniProt P18054); test: Confirmation qHTS Assay for Inhibitors of 12-hLO (12-human lipoxygenase); details: purified 12-hLO, xylenol orange absorbance; activity change, negative = inhibition: active compounds read low
Text: Assay Provider: Holman, T.R., University of California, Santa Cruz Screening Center PI: Austin, Christopher P. Screening Center: NIH Chemical Genomics Center Human lipoxygenase 12hLO is a member of the closely related lipoxygenase family of enzymes which catalyze the site-specific oxidation of arachidonic acid to various hormone precursor molecules and as such is a candidate for drug development in a variety of disease areas, such as cancer and inflammation. Inhibition of 12hLO activity was screened by utilizing arachidonic acid as a substrate. The extent of hydroperoxide product formation was measured by a secondary chromogenic reaction in which xylenol orange (XO, Sigma-Aldrich, cat. number 39,818-7) reacts with the ferric ions produced from the reaction between the hydroperoxide and ferrous ions. The Fe(III)-XO complex is characterized with red-shifted absorbance at 560 nm. A purified preparation of human 12hLO was supplied by Professor Ted Holman, University of California, Santa Cruz. This assay includes some confirmation and follow-up compounds for related primary screening assay AID 1452.
Assay Protocol: Buffer: 25 mM Hepes pH 7.0, 0.01% Triton X-100. Reagents/Controls: Buffer in columns 3 and 4 as negative control (no enzyme). Substrate solution: 40 uM arachidonic acid (Sigma-Aldrich, St. Louis, MO) final concentration dispensed throughout the plate. Enzyme: 150 nM 12hLO final concentration in columns 1, 2, 5-48. Column 1 is neutral (100% activity). Column 2 contained pin-transferred titration of NDGA (nordihidroguaiaretic acid, Sigma-Aldrich, N 5023, top concentration 20 mM in DMSO, then 1:3 dilution in duplicate). (Dilution factor: 23 nL into 4 uL.) Chromogenic detection reagent (divalent iron/xylenol orange, Fe-XO): 200 uM xylenol orange plus 300 uM ferrous ammonium sulfate prepared freshly in 50 mM sulfuric acid. Assay Steps: Three uL of enzyme were dispensed to 1536-well Greiner black clear bottom plates. Compounds and controls (23 nL) were transferred via Kalypsys PinTool. The plates were incubated for 15 min at room temperature, and then 1 uL of substrate solution was added to start the reaction. After room temperature incubation for 30 minutes, 4 uL of Fe-XO solution was added to each well and the plates were incubated for 30 min. The absorbance at 405 and 573 nm were measured using ViewLux (Perkin-Elmer) High-throughput CCD imager and absorbance protocol settings. The 573-to-405 absorbance ratio was used to compute reaction progress.

Chain of Polyunsaturated fatty acid lipoxygenase ALOX12 (Homo sapiens) (P18054 whole entry, looked up): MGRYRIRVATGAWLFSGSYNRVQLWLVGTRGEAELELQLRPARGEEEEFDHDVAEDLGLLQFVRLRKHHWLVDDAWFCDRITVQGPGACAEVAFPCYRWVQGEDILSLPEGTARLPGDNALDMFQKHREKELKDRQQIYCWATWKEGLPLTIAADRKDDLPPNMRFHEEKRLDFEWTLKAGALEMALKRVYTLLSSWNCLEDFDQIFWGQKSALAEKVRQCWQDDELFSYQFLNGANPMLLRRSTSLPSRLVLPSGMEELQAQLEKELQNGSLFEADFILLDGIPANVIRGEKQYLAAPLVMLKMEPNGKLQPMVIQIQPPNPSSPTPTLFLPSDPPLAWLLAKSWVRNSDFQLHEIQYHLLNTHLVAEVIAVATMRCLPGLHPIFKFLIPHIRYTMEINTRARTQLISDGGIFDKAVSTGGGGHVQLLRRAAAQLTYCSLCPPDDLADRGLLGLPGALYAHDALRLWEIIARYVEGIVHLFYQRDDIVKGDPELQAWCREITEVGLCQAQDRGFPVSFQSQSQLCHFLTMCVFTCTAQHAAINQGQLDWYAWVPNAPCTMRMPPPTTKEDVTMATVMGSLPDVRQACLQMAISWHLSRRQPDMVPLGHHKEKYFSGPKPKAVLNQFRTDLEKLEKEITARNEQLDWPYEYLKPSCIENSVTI

| Structure (SMILES) | Potency | activity change, negative = inhibition [%] |
| --- | --- | --- |
| CCC(=O)NC(c1cccs1)c1ccc2cccnc2c1O (stereo not given) | 17.8 µM (active) |  |
| O=C(OCC#CCSc1nnc(-c2cccc3ccccc23)o1)c1ccc2ccccc2c1 |  | -5.58 |
| CC(=O)N1CCN(c2ccc(NCc3ccccc3)cc2)CC1 | 31.6 µM (active) |  |
| COc1ccc(NC(=O)CSc2nc(O)cc(=O)n2-c2ccccc2OC)cc1 |  | -18 |
| N#Cc1nc(-c2cccc3ccccc23)oc1NCC#CCOC(=O)c1cccs1 |  | -20.1 |
| CC(=O)N1CCN(c2ccc(NCc3ccc(F)cc3)cc2)CC1 | 31.6 µM (active) |  |
| O=C(OCC#CCSc1nnc(-c2cccc3ccccc23)o1)c1cc2ccccc2o1 |  | -10.1 |
| O=C(c1ccncc1)N1CCC2(CCCN(Cc3nccs3)C2)CC1 |  | -1.82 |
| CCC(=O)NC(c1ccc(C)cc1)c1cc([N+](=O)[O-])c2cccnc2c1O (stereo not given) | 28.2 µM (active) |  |
| O=C(OCC#CCNc1nnc(-c2cccc3ccccc23)o1)c1cccs1 |  | -21.1 |
| CC(=O)N1CCN(c2ccc(NCc3ccc(C)cc3)cc2)CC1 | 22.4 µM (active) |  |
| CCOc1cc(-c2cc(-c3ccc(N)cc3)nc(N)c2C#N)ccc1O |  | -26.8 |
| CNc1oc(-c2cccs2)nc1C#N |  | -10.4 |
| CC(=O)[C@@H]1[C@@H]2C(=O)N(Cc3ccccc3)C(=O)[C@@H]2C2c3ccccc3C=CN21 (stereo not given in full) |  | -19.1 |
| CCC(=O)NC(c1ccc(C)cc1)c1cc(Cl)c2cccnc2c1O (stereo not given) | 28.2 µM (active) |  |
| CCC(=O)NC(c1cccs1)c1cc([N+](=O)[O-])c2cccnc2c1O (stereo not given) | 7.94 µM (active) |  |
| NC(=O)c1cccc2c3c([nH]c12)CCCC3 |  | -10.2 |
| Cc1cc(/C=N/NC(=O)Cn2c3ccccc3c(=O)c3ccccc32)c(C)n1-c1ccccc1 |  | -20.8 |
| CCC(=O)NC(c1ccc2c(c1)OCO2)c1cc(Cl)c2cccnc2c1O (stereo not given) | 25.1 µM (active) |  |
| O=C(C1=C(O)C(=O)N(Cc2ccco2)C1c1cccnc1)c1cc2ccccc2o1 (stereo not given) |  | -19 |

| Structure (SMILES) | Potency | activity change, negative = inhibition [%] |
| --- | --- | --- |
| COc1cccc(-c2nccc(NCc3ccccc3OC)n2)c1 |  | -13.1 |
| N#Cc1nc(-c2ccc(OCc3ccc(Cl)cc3)cc2)oc1N1CCC(C(N)=O)CC1 |  | -12.9 |
| Oc1ccc2ccccc2c1CNc1cnc2ccccc2c1 | 5.01 µM (active) |  |
| O=C(OCC#CCSc1nnc(-c2cccc3ccccc23)o1)c1ccc(Br)cc1 |  | -6.83 |
| CCC(=O)NC(c1cccs1)c1cc(Cl)c2cccnc2c1O (stereo not given) | 7.94 µM (active) |  |
| CCC(=O)NC(c1ccc(C)cc1)c1ccc2cccnc2c1O (stereo not given) | 31.6 µM (active) |  |
| CCCC(=O)NC(c1ccco1)c1cc(Cl)c2cccnc2c1O (stereo not given) | 2.82 µM (active) |  |
| CCOC(=O)c1c(NC(=O)CN2CCOCC2)sc2c1CCCC2 |  | -5.92 |
| COc1ccc(C(C[N+](=O)[O-])c2c(-c3ccccc3)cc3ccccn23)c(OC)c1 (stereo not given) |  | -14.8 |
| Cc1csc(-c2coc3cc(O)cc(C)c3c2=O)n1 |  | -12.2 |
| O=C(OCC#CCSc1nnc(-c2cccc3ccccc23)o1)c1cnc[nH]1 |  | -8.94 |
| N=c1c(C(=O)NC2CCCC2)cc2c(=O)n3ccccc3nc2n1C1CCCC1 |  | -15.4 |
| COc1ccccc1C(=O)OCC#CCSc1nnc(-c2cccc3ccccc23)o1 |  | -4.87 |
| CCC(=O)NC(c1cccc(C)c1)c1cc(Cl)c2cccnc2c1O (stereo not given) | 39.8 µM (active) |  |
| CCC(=O)NC(c1ccc(C)s1)c1cc(Cl)c2cccnc2c1O (stereo not given) | 39.8 µM (active) |  |
| O=C(OCC#CCSc1nnc(-c2cccc3ccccc23)o1)c1cccc2[nH]ccc12 |  | -10.7 |
| Cc1noc(C)c1-c1nc(N(C)Cc2ccco2)c2ccccc2n1 |  | -12.2 |
| CCC(=O)N(Cc1cc(=O)[nH]c2ccccc12)C1CCCCC1 |  | 3.25 |
| COCCSc1ccccc1C(=O)NCc1ccco1 |  | -7.73 |
| O=C(Nc1nc2n(n1)C(c1ccccc1)CC(c1ccc(Cl)cc1)N2)c1ccco1 (stereo not given) | 14.1 µM (active) |  |
